About 83,000 compounds went through this panel and 20% of them were active in at least one assay; those are over-represented in the sample as a whole.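 Note: values are percent growth. 100 is the growth of untreated cells, values between 100 and 0 indicate rising inhibition; between -100 and 0 indicates cell death.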 Activity calls are given as the source filed them. Rule for the calls: active = growth percent below 10; inactive = the rest.
How the values were obtained:
Experiment in all cases: NCI-60 one-dose screen, 48 h (100 = growth as untreated, 0 = no growth, -100 = all killed)
Details in all cases: 10 µM unless noted
[1] = test system: RPMI-8226 leukemia
[2] = test system: OVCAR-8 ovarian
[3] = test system: OVCAR-5 ovarian
[4] = test system: OVCAR-4 ovarian
[5] = test system: SK-OV-3 ovarian
[6] = test system: IGROV1 ovarian
[7] = test system: OVCAR-3 ovarian
[8] = test system: HS 578T breast
[9] = test system: NCI/ADR-RES ovarian
[10] = test system: T-47D breast
[11] = test system: BT-549 breast
[12] = test system: MDA-MB-435 melanoma
[13] = test system: SW-620 colon
[14] = test system: MCF7 breast
[15] = test system: HCT-116 colon
[16] = test system: HCC-2998 colon
[17] = test system: KM12 colon

Measured: growth

COc1ccc2cc(C(=O)N3CCC([C@@H](C)C(=O)NCc4ccc5c(c4)OCO5)CC3)[nH]c2c1
inactive: [1] 47.1% [50 µM] | [2] 16.3% [50 µM] | [3] 73.1% [50 µM] | [4] 53.3% [50 µM] | [6] 41.6% [50 µM] | [8] 22.9% [50 µM] | [9] 38.3% [50 µM] | [10] 17.3% [50 µM] | [11] 16% [50 µM] | [12] 65.9% [50 µM] | [13] 103% [50 µM] | [14] 46.8% [50 µM] | [15] 33.6% [50 µM] | [16] 83% [50 µM] | [17] 79.1% [50 µM]
active: [5] 1.39% [50 µM] | [7] 8.71% [50 µM]

c1csc(-c2cn3nc(-c4c[nH]c5ccccc45)sc3n2)c1
inactive: [1] 17.1% | [2] 29.2% | [3] 37.1% | [4] 45% | [5] 26.4% | [6] 30.6% | [8] 29.1% | [9] 12% | [10] 23.9% | [11] 38% | [13] 22.5% | [14] 13% | [15] 14.7% | [16] 52.4% | [17] 23.8%
active: [7] -7.97% | [12] -38.4%

CC[C@H](Nc1nc(N)nc(C)c1C#N)c1nc2cccc(CN(C)c3ncc(C(=O)NO)cn3)c2c(=O)n1-c1ccccc1
inactive: [4] 31.4% | [9] 73.3% | [11] 34.6% | [14] 10.8% | [17] 16.4%
active: [1] 4.89% | [2] 4.22% | [3] 3.2% | [5] -19.4% | [6] -36.2% | [7] 5.16% | [8] 8.03% | [10] -23.1% | [12] -3.69% | [13] 3.51% | [16] -7.29%

CCNC(=O)N1CCc2c(Br)c3c(c(OC)c2C1Cc1ccc(OC)cc1)OCO3 (stereo not given)
active: [7] 7.18% | [9] 4.18% | [12] -9.57%
inactive: [1] 44.3% | [2] 49.8% | [3] 74.4% | [4] 54.3% | [5] 27.6% | [6] 35.7% | [8] 16.9% | [10] 20.6% | [11] 30% | [13] 19% | [14] 12.2% | [15] 20.9% | [16] 71.3% | [17] 22%

COc1cc([C@@H](CCO)C[C@H](C)c2ccc3ccccc3c2)cc(OC)c1OC
active: [7] 8.71% | [12] 2.44%
inactive: [1] 22.6% | [2] 43.5% | [3] 70.2% | [4] 55.8% | [5] 33.8% | [6] 51.2% | [8] 22.2% | [9] 16.5% | [10] 45.3% | [11] 26% | [13] 18.9% | [14] 18.8% | [15] 18.7% | [16] 56.1% | [17] 26.3%

N#Cc1ccccc1-c1ccc(CN2C(=O)S/C(=C\c3ccc(Br)cc3)C2=O)cc1
inactive: [1] 103% | [2] 101% | [3] 101% | [4] 90.2% | [5] 94.3% | [6] 98.3% | [7] 112% | [8] 92.3% | [9] 94.1% | [10] 85.3% | [11] 95.9% | [12] 94.5% | [13] 103% | [14] 95% | [15] 105% | [16] 98.9% | [17] 98.9%

O=C(Nc1cccnc1Nc1ccccc1)c1cn(Cc2cccc(Oc3ccccc3)c2)nn1
active: [12] -19.3%
inactive: [1] 57.2% | [2] 71.4% | [3] 103% | [4] 86.9% | [5] 77.1% | [6] 78.1% | [7] 52.6% | [8] 40.8% | [9] 33.8% | [10] 71.3% | [11] 66.2% | [13] 42.4% | [14] 23.5% | [15] 33.1% | [16] 90.1% | [17] 35%

ClCCn1cnc2c(SCc3ccccc3)ncnc21
inactive: [2] 41.8% | [3] 101% | [4] 81.8% | [5] 62.5% | [6] 133% | [7] 73.4% | [8] 62.8% | [9] 57.1% | [10] 73.8% | [11] 70.4% | [12] 51.8% | [13] 39.4% | [14] 42.5% | [15] 31.5% | [17] 53.2%

COc1ccc2c(c1)CC[C@@H]1[C@@H]2CC[C@]2(C)C3C(=CC(COC(C)=O)C4C(=O)N(c5ccc(Cl)cc5)C(=O)C43)C[C@@H]12 (stereo not given in full)
inactive: [1] 61.8% | [2] 107% | [3] 78.4% | [4] 101% | [5] 125% | [6] 119% | [7] 110% | [8] 110% | [9] 102% | [10] 105% | [11] 116% | [12] 111% | [13] 104% | [14] 108% | [15] 85.2% | [16] 92.9% | [17] 102%
